Assay results taken from PubChem BioAssay (EPA / NIEHS).
Records with an inconclusive call do not appear. Active and inactive are the calls of the source. The calls were made as follows: active = hit-call score of the fitted dose curve at least 0.9, where 1 is the maximum; inconclusive = response in the unintended direction; inactive = score below 0.9.

Molecular target: Estrogen receptor (Homo sapiens) (UniProt P03372)
Assay: OT_ER_ERaERa_1440: Odyssey Thera (OT) 24-hour HEK293T Protein-Complementation Assay for Estrogen Receptor-alpha/-alpha Homodimer (AID 2283349);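 also: hits raise fluorescence above DMSO for agonists and antagonists alike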
Method: OT_ER_ERaERa_1440 is a cell-based assay that uses HEK293T, a human kidney cell line, with measurements taken at 24 hours after chemical dosing in a 384-well plate.OT_ER_ERaERa_1440 is one of one assay component(s) measured or calculated from the OT_ER_ERaERa_1440 assay. It is designed to make measurements of protein fragment complementation, a form of binding reporter, as detected with fluorescence intensity signals by Protein-fragment Complementation technology.Data from the assay component OT_ER_ERaERa_1440 was analyzed into 1 assay endpoint. This assay endpoint, OT_ER_ERaERa_1440, was analyzed in the positive analysis fitting direction relative to DMSO as the negative control and baseline of activity. Using a type of binding reporter, measures of receptor for gain-of-signal activity can be used to understand the binding at the pathway-level as they relate to the gene ESR1. Furthermore, this assay endpoint can be referred to as a primary readout, because the performed assay has only produced 1 assay endpoint. To generalize the intended target to other relatable targets, this assay endpoint is annotated to the nuclear receptor intended target family, where the subfamily is steroidal.
Protein-fragment complementation assay, or PCA, is a method for the identification and quantification of protein-protein interactions. In the PCA, the proteins of interest ("bait" and "prey") are each covalently linked to fragments of a third protein (e.g. DHFR, which acts as a "reporter"). Interaction between the bait and the prey proteins brings the fragments of the reporter protein in close proximity to allow them to form a functional reporter protein whose activity can be measured. The OT ER alpha / ER alpha assay is a homodimer PCA of the ligand binding domain (amino acids 310-547) of human ER alpha stably expressed in HEK293T cells. […] Fluorescent signal in the basal state of the assay is very low and is primarily punctuate and cytoplasmic. Modulation of this assay is quantified as an increase in mean fluorescence intensity in the nucleus (for agonists) or in the nucleus and cytoplasm (antagonists) relative to vehicle controls, and can be quantified on a high content imaging device or a laser scanning cytometer. The latter instrument is favored for this assay because of the rapid mode of data acquisition, the ability to acquire data from the entire cell population in a well (as opposed to a fraction of the well on the high content devices) and the larger dynamic range typically achieved with this instrument. To assess sensitivity of the ER alpha/ER alpha LBD assay to ligand, cells were treated with the ER agonist 17 beta-estradiol (E2) in 10-point concentration- response format for 24 hours and monitored response on a laser scanning plate cytometer (Acumen eX3; TTP Lab Tech).

Chain of Estrogen receptor (Homo sapiens) (P03372 whole entry, looked up, the tested form may be a part): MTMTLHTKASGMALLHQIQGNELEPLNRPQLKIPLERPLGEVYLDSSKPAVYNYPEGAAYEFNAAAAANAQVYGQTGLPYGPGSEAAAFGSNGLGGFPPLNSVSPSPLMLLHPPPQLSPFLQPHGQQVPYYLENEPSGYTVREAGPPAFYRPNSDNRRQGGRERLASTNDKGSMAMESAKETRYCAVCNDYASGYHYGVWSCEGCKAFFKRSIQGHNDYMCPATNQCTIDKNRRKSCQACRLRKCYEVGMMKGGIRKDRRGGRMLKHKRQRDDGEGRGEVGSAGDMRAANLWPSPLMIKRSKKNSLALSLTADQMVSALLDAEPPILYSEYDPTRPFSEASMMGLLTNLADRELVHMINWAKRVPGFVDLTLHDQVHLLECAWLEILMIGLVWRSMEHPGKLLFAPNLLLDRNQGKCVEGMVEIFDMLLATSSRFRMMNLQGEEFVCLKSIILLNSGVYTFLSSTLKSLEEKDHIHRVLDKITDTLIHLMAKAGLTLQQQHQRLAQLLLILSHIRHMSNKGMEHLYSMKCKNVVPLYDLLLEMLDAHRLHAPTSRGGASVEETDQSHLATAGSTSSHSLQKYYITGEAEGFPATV

outcome, inactive:
O=C(Nc1ccc2c(O)c(N=Nc3ccc(N=Nc4ccc(S(=O)(=O)O)cc4)cc3)c(S(=O)(=O)O)cc2c1)c1ccccc1
CC(C)CCCCCCc1ccc(OCCOCCO)cc1
CS(=O)(=O)OCCCCOS(C)(=O)=O
CC(C)NCC(O)COc1ccc(CC(N)=O)cc1 (configuration not stated)
OCC(O)c1ccccc1 (configuration not stated)
CCCCCCCCCCCC(=O)OCC(O)CO (configuration not stated)

Molecular target: Estrogen receptor (Homo sapiens) (UniProt P03372)
Assay: OT_ER_ERaERa_0480: Odyssey Thera (OT) 8-hour HEK293T Protein-Complementation Assay for Estrogen Receptor-alpha/-alpha Homodimer (AID 2283351);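 also: rise in fluorescence from reassembled reporter fragments on ERα LBD homodimer in nucleus or whole cell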
In short: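 Read-out: fluorescence intensity rise relative to DMSO, nuclear for agonists, nuclear plus cytoplasmic for antagonists. Construct is the ERα LBD (aa 310-547) homodimer fragment-complementation pair, stably expressed in HEK293T; exposure 8 h.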

outcome, inactive:
O=C(Nc1ccc2c(O)c(N=Nc3ccc(N=Nc4ccc(S(=O)(=O)O)cc4)cc3)c(S(=O)(=O)O)cc2c1)c1ccccc1
CC(C)CCCCCCc1ccc(OCCOCCO)cc1
CS(=O)(=O)OCCCCOS(C)(=O)=O
CC(C)NCC(O)COc1ccc(CC(N)=O)cc1 (configuration not stated)
OCC(O)c1ccccc1 (configuration not stated)
CCCCCCCCCCCC(=O)OCC(O)CO (configuration not stated)
